Assay results: PubChem BioAssay (EPA / NIEHS)
Activity calls are given as the source filed them. How the source made its calls: active means hit-call score of the fitted dose curve at least 0.9, where 1 is the maximum; inactive means score below 0.9.

Experiment: ATG_BRE_CIS: Attagene CIS-FACTORIAL HepG2 Assay for human Bone Morphogenetic Protein (BMP) Response Element (BRE) (AID 2282933)
Details: HepG2 BMP response element reporter, Attagene transcription factor profiling; actives raise or lower the signal
Method in brief: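 Endogenous transcription factor activity read in transiently transfected HepG2 cells after 24 h chemical exposure. Bidirectional curve fitting against DMSO; readout is reporter transcript level by RT-PCR with capillary electrophoresis of labelled products.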

Row | SMILES | outcome
1 | CC[C@]12CCCN3CCc4c(n(c5ccccc45)[C@@](O)(C(=O)OC)C1)[C@@H]32 | inactive
2 | CCCCCCCCC=O | inactive
3 | Nc1cc(N)cc(C(=O)O)c1 | inactive
4 | ClCCCl | inactive
5 | Cc1ccc(Nc2ccc(O)c3c2C(=O)c2ccccc2C3=O)cc1 | inactive
6 | c1ccc2sc(SN(C3CCCCC3)C3CCCCC3)nc2c1 | inactive
7 | COc1nc(C)nc(N)n1 | inactive
8 | COc1cc(C=O)ccc1OC(=O)C(C)C | inactive
9 | CCCCCCCCCC=O | inactive
10 | S=C(S)NCCNC(=S)S | inactive
11 | Cc1ccccc1C=O | inactive
12 | OCc1cccnc1 | inactive
13 | O=C(O)c1cccc(C(F)(F)F)c1 | inactive
14 | CC(=O)OCCOC(C)=O | inactive
15 | O=Nc1ccc(Nc2ccccc2)cc1 | inactive
16 | CC(C=O)Cc1ccc(C(C)C)cc1 (stereo not given) | inactive
17 | CC(C)=CCO | inactive
18 | Nc1cc([N+](=O)[O-])ccc1O | inactive
19 | O=C(O)Cc1cccc2ccccc12 | inactive
20 | CCC/C=C/C=O | inactive
